{
  "source": "PubChem BioAssay (NCI)",
  "note": "The panel holds about 83,000 compounds, 20% with a hit somewhere; the sample as a whole holds those more often.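 For each line, cells grew in 96-well plates with the test compound present at a single concentration for 48 hours.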 A number with no mark means an inactive call. The source made the active and inactive calls.",
  "data": [
    {"test_system": "NCI-H226 lung", "test": "NCI-60 one-dose screen, 48 h (100 = growth as untreated, 0 = no growth, -100 = all killed)", "conditions": "10 µM unless noted", "method": "Growth inhibition of the NCI-H226 human Non-Small Cell Lung tumor cell line is measured as a screen for anti-cancer activity. Cells are grown in 96 well plates and exposed to the test compound for 48 hours. Compounds are tested at a single concentration, which is 10^-5 M for most compounds. The reported endpoint is percent growth (GI% or GIPRCNT), where numbers from 0 - 100% represent growth inhibition, and numbers from -100% - 0 represent cell death. For example, a value of 40 represents 60% growth inhibition. A value of 0 means no net growth occurred over the course of the experiment. A value of -40 indicates 40% of cells at the beginning of the experiment died by the end of the experiment. A value of -100 means all cells are dead at the end of the experiment.\nNCI-60 Human Tumor Cell Lines Screen was performed using the standard one-dose NCI protocol, which is described in more detail at https://dtp.cancer.gov/discovery_development/nci-60/default.htm.\nCompounds with GIPRCNT values below 10 were considered active. Activity score was based on GIPRCNT using the following formula: […]\nScore is 0 for GIPRCNT values of 100 or above, 50 for GIPRCNT values of 0, and 100 for GIPRCNT values of -100.", "values": [
      {"molecule": "CCC(=O)c1c(C)[nH]c(C)c1C", "growth": "101%"},
      {"molecule": "CC(C)/C=C/CC[C@](C)(O)[C@H]1CC[C@]2(C)[C@@H]1CC[C@@H]1[C@@]3(C)C/C(=C/c4cccc(C(F)(F)F)c4)C(=O)C(C)(C)[C@@H]3CC[C@]12C", "growth": "94.9%"},
      {"molecule": "O=C(/C=C/c1cccc2ccccc12)Nc1ncc(Cc2ccccc2)s1", "growth": "28.4%"},
      {"molecule": "COc1ccc(O)c(-c2cc(-c3ccc(Cl)cc3)c(C#N)c(=O)[nH]2)c1", "growth": "89.1%"},
      {"molecule": "Fc1ccc2nc(-c3cc(-c4ccc5c(c4)OCO5)n[nH]3)[nH]c2c1", "growth": "66.1%"},
      {"molecule": "COC(=O)[C@]12CC[C@@H](C)[C@H](C)[C@@H]1C1=CC[C@@H]3[C@@]4(C)CC(=O)[C@H](OC(=O)c5ccco5)[C@@]5(C)COC(=C45)C[C@@]3(C)[C@]1(C)CC2", "growth": "23.6%"},
      {"molecule": "O=C1c2cc3c(cc2-c2c1c1ccc(Cl)cc1c(=O)n2C[C@H](O)[C@@H](O)[C@H](O)CO)OCO3", "growth": "-49.6% (active)"},
      {"molecule": "COc1ccc2[nH]cc(-c3nc(-c4c[nH]c5ncccc45)cs3)c2c1", "growth": "53.2%"},
      {"molecule": "Cn1cc(-c2nc(-c3cn(C)c4ncccc34)cs2)c2cc(F)ccc21", "growth": "68.8%"},
      {"molecule": "CCCCCCCC(=O)SCC/C=C/[C@@H]1CC(=O)NCc2cccc(n2)CN(Cc2ccc3ccccc3c2)CC(=O)N[C@@H](C(C)C)C(=O)O1", "growth": "67.5%"},
      {"molecule": "CN(C)CCCCC(C(=O)CBr)(c1ccccc1)c1ccccc1", "growth": "86.1%"},
      {"molecule": "COc1ccc(-c2nc3c(c(C)nn3-c3ccc(F)cc3)c(=O)[nH]2)cc1", "growth": "33.1%"},
      {"molecule": "CCCCn1c(-c2ccc(O)cc2)cn2c3c(=O)[nH]c(=O)n(C)c3nc12", "growth": "85%"},
      {"molecule": "C/C(=N\\Nc1cc(C)c2ccccc2n1)c1ccccn1", "growth": "-2.65% (active)"},
      {"molecule": "CCc1cccc(CC)c1NC(=O)c1sc2nc3c(cc2c1N)CCCC3", "growth": "83.2%"},
      {"molecule": "C=C(C)[C@@H]1CC[C@]2(C=NCCCNCCCCNCCCN)CC[C@]3(C)[C@H](CC[C@@H]4[C@@]5(C)CCCNC(C)(C)[C@@H]5CC[C@]43C)[C@@H]12", "growth": "80.1%"},
      {"molecule": "NCCn1cc(-c2nc(-c3c[nH]c4ncccc34)cs2)c2ccccc21", "growth": "70.6%"},
      {"molecule": "COc1cnc2c(c1)C(=O)c1c-2n(CCCNCCN2CCOCC2)c(=O)c2cc([N+](=O)[O-])ccc12", "growth": "-52.7% (active)"},
      {"molecule": "COc1cccc2c1C(=O)c1c(O)c3c(c(O)c1C2=O)C[C@@](O)(C(=O)CO)C[C@@H]3OC1C[C@H](N)[C@H](O)[C@H](C)O1", "note": "(stereo not given in full)", "growth": "-40.5% (active)"},
      {"molecule": "C=C(C)[C@@H]1CC[C@]2(C)[C@H](CC[C@@H]3[C@H]4[C@H]5OC[C@@]4(CCC5(C)C)CC[C@]32C)[C@@]1(C)CCCN", "growth": "100%"},
      {"molecule": "O=C(NO)c1ccc(Cn2c(=O)n(-c3ccccc3)c(=O)c3ccccc32)cc1", "growth": "41.3%"},
      {"molecule": "O=C1Nc2ccccc2/C1=C/c1cn(CCCn2c3ccccc3c(=O)c3ccccc32)c2ccccc12", "growth": "81.3%"},
      {"molecule": "CN1CCN(CCOc2ccc(-c3cnc4c(-c5cccc(F)c5)cnn4c3)cc2)CC1", "growth": "109%"},
      {"molecule": "CN(C)c1ccc(N)c2ccccc12", "growth": "47%"},
      {"molecule": "O=S(=O)(NCCNc1cc(-c2cn(-c3ccccc3)nc2-c2cccc(O)c2)ccn1)c1cccc(F)c1", "growth": "55.3%"},
      {"molecule": "O=C(NO)c1ccc(Cn2c(=O)n(CCc3ccc(O)cc3)c(=O)c3ccccc32)cc1", "growth": "82.5%"},
      {"molecule": "Nc1ccc(Cl)cn1", "growth": "95%"},
      {"molecule": "O=C(/C=C/c1cccc(O)c1)c1ccccc1O", "growth": "98.2%"},
      {"molecule": "CN1CCN(CCOc2ccc(-c3cnc4c(-c5ccccc5F)cnn4c3)cc2)CC1", "growth": "105%"},
      {"molecule": "COc1ccc(/C=C/C(=O)NCC(C)O)cc1", "note": "(stereo not given)", "growth": "91.5%"},
      {"molecule": "Cc1cc2nc3c4cc(N)ccc4n(CCN(C)C)c3nc2cc1C", "growth": "1.78% (active)"},
      {"molecule": "Cc1nn(-c2ccc(Br)cc2)c2nc3[nH]c(=O)[nH]c(=O)c3nc12", "growth": "103%"},
      {"molecule": "C=C1C(=O)O[C@H]2[C@H]1CC/C(COC(=O)NCCc1c[nH]c3ccccc13)=C\\CC[C@@]1(C)O[C@@H]21", "growth": "57.3%"},
      {"molecule": "COc1cc(-c2cc3ncccc3c3nc(OCCN(C)C)c4cccnc4c23)cc(OC)c1OC", "growth": "-5.43% (active)"},
      {"molecule": "CCC(CC)C(=O)OC(C)COc1ccc(C(C)(C)C)cc1", "note": "(stereo not given)", "growth": "100%"},
      {"molecule": "Cc1cccc(C)c1NC(=O)CSC(=S)N1CCCCC1", "growth": "109%"},
      {"molecule": "Cc1ccc(-c2nc([P+](c3ccccc3)(c3ccccc3)c3ccccc3)c(N3C[C@H]4C[C@H](C3)c3cccc(=O)n3C4)o2)cc1", "growth": "108%"},
      {"molecule": "O=C(NCN1C(=O)c2cccc3cccc(c23)C1=O)N1CCC(Cc2ccccc2)CC1", "growth": "96.7%"},
      {"molecule": "COc1ccc(-c2cc(-c3c(C)oc4cc5occc5c(OC)c4c3=O)nc(N)c2C#N)cc1OC", "growth": "66.2%"},
      {"molecule": "Cc1nn(-c2ccc(Cl)cc2)c(=O)n1CCn1cnc2ccccc21", "growth": "103%"}
    ]}
  ]
}
